GLP-1R inv ag: acts as inverse agonist at human GLP-1 receptor | P43220 | HEK293 GLP-1R CRE-luciferase, luminescence, 24 h; GLP-1R form is constitutively active | Potency, µM (doses to about 38.3 µM), without a hit: at the highest dose activity change, negative = inhibition, most hits filed as inhibitors | 410,000 compounds, 1.6% hits | AID 624417; also: potency is read from the fitted curve at half-maximal effect; % is scaled to controls: 0 for no effect and ±100 for the full control effect; nearly all actives have a fitted effect of over 55% in size
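HEK293 cells stably co-expressing a cAMP-responsive luciferase reporter and constitutively active GLP-1R were seeded, incubated 12 h, then exposed to compounds for 24 h at 37 C. Luminescence was read 12 min after detection reagent; inverse agonists lower signal.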
GLP1R ag: agonists of human GLP-1 receptor. HEK293 GLP-1R CRE-luciferase, luminescence, 4-6 h; cells express a hypersensitive GLP-1R form. 380,000 compounds, 0.007% hits. Potency, µM (titrated, usually from 45.6 µM), without a hit: at the top dose activation, actives largely listed as activators. P43220. AID 624172; also: potency is read from the fitted curve at half-maximal effect; % of control where 0% means no effect
hERG WT inh: blocks the wildtype human KCNH2 potassium channel | U2OS, BacMam KCNH2, thallium flux FluxOr; active compounds read low | Q12809 | activity change, % at 1.84 µM | 340,000 compounds, 0.37% hits | AID 720551;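 active = maximum activity change below -70%; inconclusive = maximum activity change between -70% and -50%; inactive = maximum activity change above -50%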; also: % is scaled to controls: 0 for no effect and ±100 for the full control effect
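U2OS cells were transduced with wild-type KCNH2 virus (2.03 x 10^8 / mL) for 4 h at room temperature, then cultured overnight at 37 C. Thallium flux was read with FluxOr dye. Rate constants were normalized to DMSO controls.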
GLS inh: inhibitors of human glutaminase (GLS); GLS enzymatic activity, qHTS titration; AID 624170; 410,000 compounds, 0.21% hits; Potency, µM (top dose mostly 45.5 µM), for inactives: at the top dose activity change, negative = inhibition, most hits filed as inhibitors; also: potency is read from the fitted curve at half-maximal effect; % is scaled to controls: 0 for no effect and ±100 for the full control effect
Target sequence (O94925 whole entry, looked up): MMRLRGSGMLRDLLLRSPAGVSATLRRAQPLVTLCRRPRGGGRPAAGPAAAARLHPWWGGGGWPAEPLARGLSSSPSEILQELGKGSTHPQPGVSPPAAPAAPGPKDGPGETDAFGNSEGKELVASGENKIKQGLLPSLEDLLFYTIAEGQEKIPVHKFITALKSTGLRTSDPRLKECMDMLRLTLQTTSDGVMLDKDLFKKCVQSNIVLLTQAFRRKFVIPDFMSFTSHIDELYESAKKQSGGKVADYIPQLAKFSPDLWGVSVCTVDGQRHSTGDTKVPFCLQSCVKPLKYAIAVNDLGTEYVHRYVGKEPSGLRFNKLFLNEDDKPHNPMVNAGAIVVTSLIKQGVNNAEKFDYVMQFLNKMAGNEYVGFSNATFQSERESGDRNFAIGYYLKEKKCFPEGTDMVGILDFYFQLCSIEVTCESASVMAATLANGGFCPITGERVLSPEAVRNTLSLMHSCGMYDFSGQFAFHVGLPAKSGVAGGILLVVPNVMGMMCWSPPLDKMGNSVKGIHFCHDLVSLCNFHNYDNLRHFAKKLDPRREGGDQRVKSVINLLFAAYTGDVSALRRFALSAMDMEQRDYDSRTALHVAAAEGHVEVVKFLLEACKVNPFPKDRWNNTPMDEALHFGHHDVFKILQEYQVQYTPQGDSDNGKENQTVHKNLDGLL
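Human kidney-isoform GLS in 45 mM KH2PO4 pH 8.2, 0.02% Tween-20, with compound, started with 1mM L-Glutamine (added stock). Glutamate oxidase/HRP/Amplex red coupled fluorescence read at start and after 30 min at RT.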
KCNH2 3.1 block: blocks the human KCNH2 3.1 channel isoform. U2OS KCNH2 3.1, thallium flux FluxOr; active compounds read low. 340,000 compounds, 0.95% hits. activity change, % (tested at about 1.8 µM);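 active = maximum activity change below -70%; inconclusive = maximum activity change from -70% to -50%; inactive = maximum activity change above -50%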;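 also: thallium influx rate constant from kinetic fluorescence after stimulation buffer; % is scaled to controls: 0 for no effect and ±100 for the full control effect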
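Thallium flux via FluxOr fluorescence (Red40 quencher, 45 min loading) in U2OS cells virally expressing the KCNH2 3.1 isoform (1.77 x 10^8 /mL virus, overnight at 37 C). Rate constants from 2-min kinetic reads post-stimulation, normalised to positive and negative controls.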
HEK293 tox: cytotoxic in the GLP-1 receptor inverse agonist counter-screen | HEK293 cAMP-luciferase reporter cells, luminescence, 24 h | Potency, µM (highest dose often 38.3 µM), for inactives: at the top dose activity change, negative = inhibition, most hits filed as inhibitors | AID 624418 | 410,000 compounds, 0.13% hits;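 also: loss of luciferase light is scored as toxicity; potency is read from the fitted curve at half-maximal effect; % is scaled to controls: 0 for no effect and ±100 for the full control effect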
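Seeding density was 200 cells/uL; after overnight-length (12 h) culture, 23 nL compounds went on for 24 h at 37 °C. Readout used a luciferase detection reagent, luminescence taken after 12 min at room temperature.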
* hit, by the source's call; [ ] = remark or other dose. The list is not random: actives were taken first. Their share in the collection is about 2.8%. Unless noted, calls follow the shape of the dose curve; as a rule, active = well fitted curve in the direction sought with a large enough effect; inconclusive = small, poorly fitted or top-dose-only effect, or another doubt; inactive = no such curve, though single readings can be large; an effect the other way counts as inactive or inconclusive.

For COc1ccc(Cl)cc1NC(=O)NCCn1c(=O)oc2ccc(C)cc21 the results were GLP-1R inv ag inconclusive, GLS inh -1% and HEK293 tox -4%.
For COC(=O)c1ccc(NC(=O)C2C3C=CC(C3)C2C(=O)O)cc1 (configuration not stated) the results were GLP-1R inv ag -1%, GLP1R ag -3%, hERG WT inh 4, GLS inh 4%, KCNH2 3.1 block -8 and HEK293 tox -1%.
Cc1c(Cl)cccc1-n1ncc(C(=O)NCCN2CCN(C)CC2)c1C1CCN(C(=O)OC(C)(C)C)CC1 was read as GLP-1R inv ag 3%, GLS inh 1% and HEK293 tox 7%.
For CCOc1ccccc1NC(c1nnc(-c2ccccc2)o1)c1ccc(F)cc1Cl (configuration not stated) the results were GLP-1R inv ag inconclusive, GLS inh 12% and HEK293 tox 17%.
`COc1ccccc1N1CCN(C(=O)c2ccccc2Oc2ccccc2)CC1` gave GLP-1R inv ag 8.9µM*, GLP1R ag 3%, hERG WT inh 7, GLS inh 0%, KCNH2 3.1 block -5 and HEK293 tox -6%.
Cc1ccc(S(=O)(=O)N(C)c2nc3ccccc3[nH]c2=S)cc1 was read as GLP-1R inv ag 36%, GLP1R ag 2%, hERG WT inh -2, GLS inh -3%, KCNH2 3.1 block 9 and HEK293 tox 3%.
O=C(c1cc(C2CC2)nn1-c1ccccc1)N1CCN(Cc2ccc(Cl)cc2)CC1 was read as GLP-1R inv ag inconclusive, GLP1R ag -2%, hERG WT inh -14, GLS inh 1%, KCNH2 3.1 block -18 and HEK293 tox 4%.
C=CCN1N=C(/C=C/c2ccc(C)cc2)CCC1=O was read as GLP-1R inv ag -11%, GLP1R ag 10%, hERG WT inh 2, GLS inh -16%, KCNH2 3.1 block -108* and HEK293 tox 2%.
`NCCCn1c(C(=O)c2cc(Cl)c(N)c(Cl)c2)c2ccc(C(F)(F)F)cc2[n+]1[O-]` gave GLP-1R inv ag inconclusive, GLP1R ag 0%, hERG WT inh 10, GLS inh -4%, KCNH2 3.1 block -125* and HEK293 tox -9%.
Screening O=C(C1CC1)N1CCc2cc(Br)cc(S(=O)(=O)Nc3ccc(F)c(F)c3)c21 returned GLP-1R inv ag 22µM*, GLP1R ag -6%, GLS inh -7% and HEK293 tox inconclusive.
C[C@]12CCC(=O)C=C1CC[C@@H]1[C@@H]2[C@@H](O)C[C@@]2(C)[C@H]1CC[C@]2(O)C(=O)COP(=O)(O)O was read as GLP1R ag -1% and GLS inh -1%.
COc1ccc(N2CCN(C(c3ccccc3)c3nnnn3Cc3ccc(F)cc3)CC2)cc1 (configuration not stated) was read as GLP-1R inv ag 13µM*, GLP1R ag 3%, hERG WT inh -8, GLS inh 23%, KCNH2 3.1 block 5 and HEK293 tox -11%.
CCOc1ccc2c(c1)c(=O)c(C(=O)c1ccccc1)cn2Cc1ccccc1F was read as GLP-1R inv ag 6%, GLS inh -5% and HEK293 tox 2%.
COc1ccc(C2CC(c3cccc(C(F)(F)F)c3)=NN2c2ccc(S(N)(=O)=O)cc2)cc1 (configuration not stated) was read as GLP-1R inv ag inconclusive, GLP1R ag 5%, hERG WT inh 6, GLS inh 0%, KCNH2 3.1 block -6 and HEK293 tox 193%.
For Cc1ccc(Cl)cc1N1CCN(CC(=O)NC2CCCc3ccccc32)CC1 (configuration not stated) the results were GLP-1R inv ag inconclusive, GLP1R ag 1%, hERG WT inh 1, GLS inh 1%, KCNH2 3.1 block -13 and HEK293 tox -22%.
`Cc1cc([N+](=O)[O-])ccc1NC(=S)NC(=O)C(c1ccccc1)c1ccccc1` gave GLP-1R inv ag 10µM*, GLP1R ag -5%, hERG WT inh 2, GLS inh -2%, KCNH2 3.1 block 2 and HEK293 tox inconclusive.
Cc1nn(C)c2c1c(C(F)(F)F)cc(=O)n2C(C)C(=O)NCCC(C)C (configuration not stated) was read as GLP-1R inv ag -28%, GLS inh -4% and HEK293 tox 9%.
Screening CCc1cccc(C)c1NC(=O)CN(C)Cc1cccc(F)c1 returned GLP-1R inv ag 8.9µM*, GLP1R ag 4%, hERG WT inh -1, GLS inh -5%, KCNH2 3.1 block 6 and HEK293 tox -3%.
Screening COc1ccc(NC(=S)NCCSc2ccc(C)cc2)c(OC)c1 returned GLP-1R inv ag 10µM*, GLP1R ag 3%, hERG WT inh -6, GLS inh 23%, KCNH2 3.1 block -25 and HEK293 tox inconclusive.
Screening CCCCCCC(C)n1[nH]c(=O)c2c(C)cc(C)nc21 (configuration not stated) returned GLP-1R inv ag 10µM*, GLP1R ag 9%, hERG WT inh -7, GLS inh inconclusive, KCNH2 3.1 block 12 and HEK293 tox 20%.
For O=C(c1ccc2c(c1)OCO2)N1CCC2(CC1)Oc1ccc(F)cc1C(=O)C21CC(c2ccc(Cl)cc2)=NO1 (configuration not stated) the results were GLP-1R inv ag -10%, GLP1R ag -7%, hERG WT inh -8, GLS inh 0%, KCNH2 3.1 block -8 and HEK293 tox -12%.
COc1ccc(Cl)cc1NC(=O)CN(C)C(=O)c1ccc(C)s1 was read as GLP-1R inv ag 5.6µM*, GLP1R ag 15%, hERG WT inh 4, GLS inh -1%, KCNH2 3.1 block -9 and HEK293 tox -9%.
For CCCn1c(CN2CCN(c3ccc(OC)cc3)CC2)nc2c1c(=O)[nH]c(=O)n2C the results were GLP-1R inv ag 11%, GLP1R ag 7%, GLS inh 20% and HEK293 tox -16%.
COc1ccc(C)cc1NC(=O)c1ccc2nc(Cc3ccccc3)oc2c1 was read as GLP-1R inv ag -12%, GLS inh -5% and HEK293 tox -1%.
`CNC(=S)N1N=C(c2ccc(C)cc2)CC1c1cc(OC)ccc1OC` (configuration not stated) gave GLP-1R inv ag 10µM*, GLP1R ag 14%, hERG WT inh -9, GLS inh -11%, KCNH2 3.1 block 8 and HEK293 tox inconclusive.

Compound activity: PubChem, National Center for Advancing Translational Sciences (NCATS)
